The record followed here is PubChem BioAssay AID1347434 (National Center for Advancing Translational Sciences (NCATS), 2020).

Hit rate of the full screen: of about 1,200 compounds, about 30 (2%) were called active. A call without a number means that no potency is given here. About 23% were inconclusive and are not listed. Calls come from the whole dose curve; as a rule, active = well fitted inhibition curve with a large enough effect; inconclusive = small, poorly fitted or top-dose-only effect; inactive = flat fitted curve, though single readings scatter. This excerpt belongs to a sample that is enriched for actives.
Potency is the fitted concentration of half-maximal effect.

Chain of Single-stranded DNA cytosine deaminase (Homo sapiens) (Q9GZX7 whole entry, looked up): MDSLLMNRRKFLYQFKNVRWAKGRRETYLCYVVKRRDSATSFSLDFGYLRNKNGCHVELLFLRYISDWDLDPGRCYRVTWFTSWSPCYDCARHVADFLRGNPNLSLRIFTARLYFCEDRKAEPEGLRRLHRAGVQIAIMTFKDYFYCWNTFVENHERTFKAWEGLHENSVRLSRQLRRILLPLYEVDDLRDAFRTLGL

The experiment deals with Single-stranded DNA cytosine deaminase (Homo sapiens) (UniProt Q9GZX7). As to the kind of experiment: Confirmatory qHTS assay for inhibitors of Activation Induced Cytidine Deaminase (AID): AID signals. The note with it: recombinant AID, FRET deamination/UDG coupled fluorescence, 4 h; series mostly up to 115 µM. The text has this:
Assay Provider (PI) Patricia Gearhart Ph.D. National Institute on Aging National Institute of Health (NIH), Bethesda, MD Assay Provider (PI) Rahul Kohli Ph.D. Perelman School of Medicine University of Pennsylvania, Philadelphia, PA Activation-Induced Deaminase (AID) is a cytosine deaminase which converts cytosine into uracil within stretches of ssDNA. The presence of uracil in DNA initiates a cascade of mutagenic DNA repair to introduce point mutations and DNA double strand breaks. Specific targeting of AID to the immunoglobulin heavy chain loci (Igh) promotes mutagenesis in the antibody variable region for somatic hypermutation (SHM) or switch regions leading to class switch recombination (CSR). However, AID also plays a role in accumulating unnecessary mutations across the genome. Mis-targeting of AID results in the initiation of tumor development and leads to greater drug resistance among cancer cells when continually expressed. To identify an AID inhibitor, a small molecule library will be screened in collaboration with NCATS core facility at NIH. To confirm biological function, inhibitors will be examined in an in vitro murine B-cell activation assay and subsequent secondary validation screens. Top molecules will be further screened to identify inhibitory efficacy against a wild type primary splenocytes assay. Using these approaches, we hope to identify a small molecule with great efficacy and low toxicity for use as a molecular probe to further characterize AID's intricacies, or even as a therapeutic. A FRET based analysis of cytosine deamination, was developed to identify potential inhibitors of AID catalytic activity. This screen has two signal output, Read 1 evaluates the AID inhibition response. The second readout (Read 2) evaluates UDG response and is uses as a counterscreen to exclude false positive inhibitors. Inhibition in AID and inactivity in the UDG signal is the desired outcome for this assay.
PROTOCOL TABLE SEQUENCE No. (e.g., 1, 2, 3, etc.); […] (e.g., Cells, Incubation, Reagent, etc.); VALUE; DESCRIPTION 1a; Reagent; 3 uL; [4/3x] 1 uM AID/2.67 U/mL UDG 1b; Reagent; 3 uL; 2 U/mL UDG 1c; Reagent; 3 uL; 1 uM AID 2a; Compound; 46 nL; Follow-up plates (0.64 uM - 10 mM) 2b; Control; 46 nL; ATA (16.4 nM - 10 mM) 3; Time; 10 min; incubation at room temperature 4; Reagents; 1 uL; [4x] 250 nM DJC20 / 250 nM DJC23 [Substrate] 5; Time; 4 hr; incubation at room temperature 6; Reagent; 4 uL; [2x] 250 mM NaOH 7; Time; 15 sec; centrifuge at 1000 rpm 8; Time; 30 min; incubation at room temperature 9a; Detection; fluorescence (Read 1: AID); EnVision (PerkinElmer) plate reader, 540 excitation and 590 emission filters 9b; Detection; fluorescence (Read 2: UDG); EnVision (PerkinElmer) plate reader, 560 excitation and 665 emission filters NOTES (numbers refer to sequence above) 1a; Reagents were dispensed in a medium-binding black solid-bottom Greiner plates (789176F) using a BioRptr liquid dispenser. Dispense 3 uL of [4/3x] 1 uM AID (provided by Kohli lab) and [4/3x] 2 U/mL UDG (NEB M0280L) into columns 1, 2, 5 to 48. 1b; Dispense 3 uL of [4/3x] 2 U/mL UDG into column 3. 1c; Dispense 3 uL of [4/3x] 1 uM AID into column 4. 2a; Compound ([…] [uM]: 0.64; 3.2; 16; 80; 400; 2,000; 10,000; 20,000) double pin-transferred (Dip Factor = 2) using the Kalypsys (Wako USA) pintool equipped with a 1536 pinhead for a final concentration range of 7.32 nM - 114 uM. 2b; 10 mM Aurintricarboxylic Acid (Sigma A1895) (ATA, 8-point, n = 2, 1:2.5 dilution in column 2) double pin-transferred (Dip Factor = 2) using the Kalypsys (Wako USA) pintool equipped with a 1536 pinhead for a [final] range of 186 nM - 114 uM. 3; Room temperature incubation. 4; Dispense 1 uL of substrate mixture from the Kohli lab [4x] […] DJC20 and [4x] 250 nM DJC23 into columns 1 to 48 . 5; Room temperature incubation. 6; Dispense 4 uL of […] [2x] 250 mM NaOH into columns 1 to 48. 7; Centrifugation step to remove bubbles. […]
As for `COc1ccc2c(c[n+](C)c3c4cc5c(cc4ccc23)OCO5)c1OC`, the Potency is 17.8 µM (active).
Consider `Cc1ccccc1CN1C(=O)C(C)N=C(c2ccccc2)c2ccccc21` (stereo unspecified), for which the Potency result was “inactive”.
As for `Cc1ccc(NC(=O)N(Cc2ccc3c(c2)OCO3)C2CCN(Cc3ccccc3)CC2)cc1C`, the entry is “inactive”.
As for `NC(Cc1cc(O)c(O)cc1O)C(=O)O` (stereo unspecified), the figure is 22.4 µM (active).
As for `O=C(Nc1cc(C(F)(F)F)cc(C(F)(F)F)c1)c1cccn(Cc2ccccc2Cl)c1=O`, the Potency result is “inactive”.
The same measure for `Cc1cccc(CN2C(=O)CN=C(c3ccccc3)c3cc(Cl)ccc32)c1`: “inactive”.
The same measure for `Cc1ccccc1CN1C(=O)CN=C(c2ccccc2)c2cc(Cl)ccc21`: “inactive”.
As for `O=S1(=O)N(CCN2CC=C(c3c[nH]c4cc(F)ccc34)CC2)c2cccc3c2N1CCC3`, the entry is “inactive”; as for `CCCC1=Nc2cc(C(=O)NCCCN(CC)CC)ccc2Sc2ccccc21`, “inactive”; as for `CC(=O)c1c(O)c(C)c(O)c(Cc2c(O)c3c(c(C(=O)/C=C/c4ccccc4)c2O)OC(C)(C)C=C3)c1O`, 14.1 µM (active).
Take `Cc1c(C(c2ccc(Cl)cc2Cl)c2c(O)c3ccccc3oc2=O)c(=O)n(-c2ccccc2)n1C` (stereo unspecified): the Potency entry was “inactive”.
As for `Cc1cccc(-c2nc(CN3C(=O)CN=C(c4ccccc4)c4ccccc43)c(C)o2)c1`, the entry is “inactive”.
As for `CN1CC[C@@]2(C)c3cc(O)ccc3N(C)C12` (stereo partly specified), the figure is 22.4 µM (active); as for `COc1cc(C(c2c(O)c3ccccc3oc2=O)c2c(C)n(C)n(-c3ccccc3)c2=O)ccc1O` (stereo unspecified), “inactive”; as for `NCC(O)c1cc(O)c(O)cc1F` (stereo unspecified), “inactive”.
For the compound `O=C(c1ccc2c(c1)N(Cc1ccc(F)cc1)C(=O)c1ccccc1S2)N1CCC2(CC1)OCCO2`, the Potency result was “inactive”.
